Source: PubChem BioAssay (NCI)
The panel holds about 79,000 compounds, 15% with a hit somewhere; the sample as a whole holds those more often. Rule as the data show it: active = growth inhibition above about 70%; inactive = the rest.

Assays:
[1] = NCI Yeast Anticancer Drug Screen. Data for the rad50 strain (AID 155);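 also: 0% = growth of vehicle-only cultures of the same strain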; conditions: S. cerevisiae rad50 strain growth inhibition; at 50.0 µM; hits give high values
Summary of the method: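 Growth of the mutant yeast was measured after compound exposure and referenced to vehicle-treated cultures.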

[2] = NCI Yeast Anticancer Drug Screen. Data for the mec2-1 strain (AID 157); conditions: S. cerevisiae mec2-1 strain, at 50.0 µM, hits give high values
Summary of the method: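 Using mec2-1 yeast: add compound, measure growth, express inhibition versus vehicle-treated cultures.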

[3] = NCI Yeast Anticancer Drug Screen. Data for the sgs1 mgt1 strain (AID 161);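 also: 0% = growth of cultures given vehicle only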; conditions: S. cerevisiae sgs1 mgt1 strain, at 50.0 µM, hits give high values
Summary of the method: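 Growth of a repair-deficient yeast mutant was monitored after compound treatment and expressed as inhibition relative to vehicle-treated cultures.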

[4] = NCI Yeast Anticancer Drug Screen. Data for the cln2 rad14 strain (AID 165);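 also: 0% = growth equal to vehicle treated cultures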; conditions: S. cerevisiae cln2 rad14 strain, at 50.0 µM, hits give high values
Summary of the method: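 Yeast strain cln2 rad14, bearing defects in cell cycle control and DNA repair, serves as the test system; values reflect growth inhibition compared with vehicle.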

[5] = NCI Yeast Anticancer Drug Screen. Data for the bub3 strain (AID 167); conditions: S. cerevisiae bub3 mutant strain, at 50.0 µM, hits give high values
Summary of the method: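 Whole-cell yeast assay. The mutant strain was incubated with compounds, and growth inhibition was determined by comparison with vehicle-treated cells.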

[6] = NCI Yeast Anticancer Drug Screen. Data for the mlh1 rad18 strain (AID 175); conditions: S. cerevisiae mlh1 rad18 strain growth inhibition; at 50.0 µM; hits give high values
Summary of the method: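 Steps: expose repair-defective yeast to compound; measure growth; express inhibition against vehicle-treated controls.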

Measured: growth inhibition

CC(=O)N(C(C)=O)c1ccccc1/C=C1\CCOC1=O
inactive: [1] -16.4% | [2] -18.9% | [3] -2.25% | [4] -5.05% | [5] 11.6% | [6] -17.6%

[O-]/[N+](=C\c1ccc(Cl)cc1)c1ccccc1
inactive: [1] -11.2% | [2] -14.1% | [3] -21.1% | [4] -8.85% | [5] -18.9% | [6] -7%

O=C1/C(=C/c2ccco2)CC/C1=C\c1ccco1
inactive: [1] 23.4% | [2] 15% | [3] 29% | [4] -18.1% | [5] 14.1% | [6] 44.5%

Cc1nc(N)[nH]c(=O)c1Cc1ccc(Cl)cc1Cl
inactive: [1] -1.65% | [2] -1.15% | [3] -5.7% | [4] -44.4% | [5] -12.6% | [6] 8.55%

Cc1nc(CCCCCCCC(=O)O)ccc1O
inactive: [1] 6.25% | [2] 7.25% | [3] -10.6% | [4] -9.35% | [5] 0.85% | [6] 7.3%

CCOCCOCCOC(=O)c1ccccc1O
inactive: [1] -6.75% | [2] 1.45% | [3] -4.4% | [4] -14.5% | [5] 11.2% | [6] 4.4%

S=C(N1CCN(c2cccc(Cl)c2)CC1)N1CCN(c2cccc(Cl)c2)CC1
inactive: [1] -7.4% | [2] 13.7% | [3] 23% | [4] 9.6% | [5] 2.1% | [6] 12.7%

O=C(O)/C=C/n1c2ccccc2c(=O)c2ccccc21
inactive: [1] -10.1% | [2] -13.8% | [3] -20.9% | [4] 8.9% | [5] -7.7% | [6] -15%

CCO[C@H]1c2cc3c(cc2[C@@H](c2cc(OC)c(OC)c(OC)c2)[C@H]2C(=O)OC[C@@H]21)OCO3
inactive: [1] 11.4% | [2] 6.25% | [3] 26.9% | [4] 28.7% | [5] 12.7% | [6] 24.9%

Cc1onc(-c2c(F)cccc2Cl)c1C(=O)OCc1c(F)cccc1Cl
inactive: [1] 6.8% | [2] -2.15% | [3] 20.9% | [4] 11.5% | [5] 25.1% | [6] 24.5%

O=C(O)CCSC1(SCCC(=O)O)CCCCC1
inactive: [1] -23.9% | [2] -17.9% | [3] -8.55% | [4] -3.25% | [5] -9% | [6] -23.6%

C/C=C/[C@@]1(OC(=O)c2ccccc2)C[C@@H]2CCCC[C@@H]21
inactive: [1] 35.4% | [2] 11.1% | [3] 37.4% | [4] 23.3% | [5] 12.9% | [6] 31.6%

O=C(O)C(CS)(c1ccccc1)c1ccccc1
inactive: [1] 0.65% | [2] 8.25% | [3] 7.7% | [4] 5.95% | [5] -2.85% | [6] 11.4%

CC(C)(C)n1c(=O)[nH]c(=O)n1C(C)(C)C
inactive: [1] 5.75% | [2] -18.4% | [3] -21.9% | [4] 1.9% | [5] -32.8% | [6] -22.2%

COc1cc2c(c([N+](=O)[O-])c1)NC(=O)C(c1ccccc1)S2 (stereo unspecified)
inactive: [1] -15.9% | [2] -12.3% | [3] -3.45% | [4] 23.1% | [5] 15.9% | [6] -3.95%

Cc1cc2nc(Oc3ccccc3)nc(=O)n2o1
inactive: [1] 2.3% | [2] 0.4% | [3] 6.7% | [4] -2.05% | [5] 11.8% | [6] -9.2%

COC(=O)c1cc2ccc1OCC#CC#CCOc1ccc(cc1C(=O)OC)OCC#CC#CCO2
inactive: [1] -1.9% | [2] 5.5% | [3] 7.35% | [4] 5.75% | [5] -0.7% | [6] 19.2%

O=[P+](O)c1cc2c3ccccc3ccc2c2ccccc12
inactive: [1] -34.9% | [2] 11.8% | [3] 32% | [4] -12.3% | [5] 33% | [6] -0.55%

O=C1C(CN2CCCCC2)CCC1CN1CCCCC1 (stereo unspecified)
inactive: [1] 23.9% | [2] 15% | [3] 30.8% | [4] 9.95% | [5] 14.1% | [6] 51.5%

Cc1cc(NC(=O)CCc2ccc(N3C(N)=NC(N)=NC3(C)C)cc2)ccc1S(=O)(=O)O
inactive: [1] 38.1% | [2] -5.55% | [3] 8.05% | [4] -14.4% | [5] 2.05% | [6] -5.55%

CC1(c2cccc(N)c2)OCCO1
inactive: [1] 7.4% | [2] -7.2% | [3] 7.35% | [4] -7.9% | [5] 12.7% | [6] 11.9%
